Records with an inconclusive call do not appear. Active and inactive are the calls of the source. The calls were made as follows, unless noted: active = hit-call score of the fitted dose curve at least 0.9, where 1 is the maximum; inactive = score below 0.9.
Legend:
[1] = ACEA_ER_80hr: ACEA Biosciences xCELLigence Real-Time Cell Analysis on Estrogen Receptor Agonism for Proliferation (AID 2282667; active = hit-call score of the fitted dose curve at least 0.9, where 1 is the maximum); conditions: T47D proliferation, impedance (xCELLigence), 80 h
Outline: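 Real-time impedance growth kinetics of human T-47D breast cells read 80 h after dosing, gain-of-signal fitted relative to DMSO. Compounds: 1:4 serial series, top final concentration 100 uM, n = 2.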

[2] = APR_HepG2_CellCycleArrest_24hr: Apredica 24-hour HepG2 Assay for Cell Cycle Arrest (AID 2282905); conditions: imaging, actives raise or lower the signal;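 also: cell cycle arrest scored as ratio of 2N to 4N nuclear DNA content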
Outline: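 HepG2 cells were exposed to compounds at 0.39–200 uM (ten concentrations, duplicate) in 0.5% v/v DMSO for 24 hr. After formaldehyde fixation and Triton permeabilization, Hoechst 33342-stained nuclei were imaged at 20x; DNA content was quantified, with bidirectional fitting against DMSO.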

[3] = APR_HepG2_NuclearSize_24hr: Apredica 24-hour HepG2 Assay for Nuclear Size (AID 2282907); conditions: high-content imaging, actives raise or lower the signal
Outline: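 HepG2 human liver cells were exposed for 24 hr to compounds at 0.39–200 uM (ten concentrations, duplicate) in 0.5% v/v DMSO. They were then formaldehyde-fixed, Triton-permeabilized and Hoechst 33342-stained, and nuclear diameter was imaged at 20x. Bidirectional fits were made against DMSO.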

[4] = APR_HepG2_CellLoss_24hr: Apredica 24-hour HepG2 Assay for Cell Loss (AID 2282908); conditions: high-content imaging;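 as to AC50: fit in both directions so a hit may be cell loss or gain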
Outline: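 Compounds were tested at 0.39–200 uM in duplicate with 0.5% v/v DMSO final. Cells were then fixed in 3.7% formaldehyde, Hoechst 33342 nuclei were imaged at 20x by HCS, and cell number was fitted bidirectionally against DMSO.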

[5] = APR_HepG2_MicrotubuleCSK_24hr: Apredica 24-hour HepG2 Assay for Microtubule CSK Stabilty (AID 2282909); conditions: HepG2 microtubule cytoskeleton imaging, actives raise or lower the signal
Outline: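 HepG2 cells exposed 24 h to compounds at 0.39–200 uM (duplicate, 0.5% v/v DMSO final), then fixed, permeabilized and immunostained for alpha-tubulin with Hoechst 33342. Cytoskeleton imaged at 20x; bidirectional fit versus DMSO baseline.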

[6] = APR_HepG2_MitoticArrest_24hr: Apredica 24-hour HepG2 Assay for Mitotic Arrest (AID 2282910); conditions: high-content imaging, actives raise or lower the signal
Outline: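 Compounds are dosed onto HepG2 cells across ten concentrations up to 200 uM for 24 hr. Cells are then fixed in 3.7% formaldehyde, permeabilised, and labelled for phospho-histone H3 and nuclei; images are scored by cell cycle analysis and fitted bidirectionally relative to DMSO.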

[7] = APR_HepG2_MitoMembPot_24hr: Apredica 24-hour HepG2 Assay for Mitochondrial Membrane Potential (AID 2282911); conditions: imaging, actives raise or lower the signal
Outline: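 Mitochondrial membrane potential imaged via MitoTracker Red CMXRos (250 nM, 30 min pre-fixation) in fixed HepG2 cells with Hoechst nuclear identification. Ten concentrations 0.39–200 uM, 24 h treatment, 0.5% DMSO; CCCP as positive control.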

[8] = APR_HepG2_MitoMass_24hr: Apredica 24-hour HepG2 Assay for Mitochondrial Mass (AID 2282912); conditions: high-content imaging, actives raise or lower the signal
Outline: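 Human HepG2 liver cells were exposed for 24 hr to compounds at 0.39–200 uM (duplicates, 0.5% v/v DMSO final). They were stained live with 250 nM MitoTracker Red CMXRos for 30 min, fixed in 3.7% formaldehyde, and imaged by HCS fluorescence; signals were fitted bidirectionally against DMSO.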

[9] = APR_HepG2_p53Act_24hr: Apredica 24-hour HepG2 Assay for p53 Activation (AID 2282913); conditions: high-content imaging, actives raise or lower the signal;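 also: p53 protein immunofluorescence averaged per cell in HepG2 with Hoechst nuclei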
Outline: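 Fluorescence imaging of formaldehyde-fixed HepG2 cells labelled for p53 and with Hoechst, 24 h after dosing (0.39–200 uM, duplicate wells, 0.5% v/v DMSO). Signal fitted in both directions relative to DMSO.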

[10] = APR_HepG2_CellCycleArrest_72hr: Apredica 72-hour HepG2 Assay for Cell Cycle Arrest (AID 2282914); conditions: high-content imaging, actives raise or lower the signal
Outline: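 Read-out: nuclear DNA content from Hoechst 33342 high-content imaging (20x, six fields/well) after 3.7% formaldehyde fixation, fitted bidirectionally against DMSO. Treatment was 72 h in HepG2, ten concentrations 0.39–200 uM, duplicate, 0.5% DMSO.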

Measured: AC50

COc1cc(C=O)ccc1O
inactive: all assays above

C[C@]12C=CC(=O)C=C1CC[C@@H]1[C@@H]2C(=O)C[C@@]2(C)[C@H]1CC[C@]2(O)C(=O)CO
active: [1] 14.8 µM
inactive: all other assays above

NCCO
inactive: all assays above

Nc1nc(N)c2nc(CNc3ccc(C(=O)N[C@@H](CCC(=O)O)C(=O)O)cc3)cnc2n1
inactive: all assays above

O=C(O)CCCCC(=O)O
inactive: all assays above

COC(=O)c1ccc(O)cc1
inactive: all assays above

CN[C@H]1CC[C@@H](c2ccc(Cl)c(Cl)c2)c2ccc(S(N)(=O)=O)cc21
active: [4] 15.1 µM
inactive: all other assays above

CCCCCC(=O)O
inactive: all assays above

CC(=O)OC/C=C(\C)CCC=C(C)C
inactive: all assays above

O=C(N[C@@H](Cc1ccccc1)[C@@H](O)C(=O)N1C[C@@H](O)[C@@H](O)C1)c1cc2cc(Cl)ccc2[nH]1
active: [7] 86.4 µM | [10] 91.7 µM
inactive: all other assays above

CCCCCCCCCCCC(=O)OC
inactive: all assays above

C[Si]1(C)O[Si](C)(C)O[Si](C)(C)O[Si](C)(C)O1
inactive: all assays above

CNC(=O)[C@H]1O[C@@H](n2cnc3c(NCc4cc(Cl)ccc4OCc4cc(C)no4)ncnc32)[C@H](O)[C@@H]1N
active: [7] 0.0385 µM
inactive: all other assays above

CCCCOC(=O)CCCCCCCCC(=O)OCCCC
inactive: all assays above

CCCCCCCCCCO
active: [1] 19.8 µM
inactive: all other assays above

CC(C)(C)c1cc(O)c(C(C)(C)C)cc1O
active: [4] 53.6 µM | [6] 83.6 µM | [8] 82.8 µM | [9] 79.8 µM | [10] 51.3 µM
inactive: [1] | [2] | [3] | [5] | [7]

COc1cc(-c2nc(NC(=O)c3cc4cc(C)cc(C)c4n3CC(=O)O)sc2CCC2CCCCC2)c(OC)cc1Cl
inactive: [1]
active: [2] 38.6 µM | [3] 61.4 µM | [4] 29.3 µM | [5] 26.5 µM | [6] 35.1 µM | [7] 15 µM | [8] 14.4 µM | [9] 43.4 µM | [10] 23.4 µM

CCCc1cc(=O)[nH]c(=S)[nH]1
active: [1] 0.747 µM
inactive: all other assays above

Cc1ccccc1Cl
inactive: all assays above

Cc1cccc(C)c1O
inactive: all assays above

Oc1ccc2ccccc2c1N=Nc1ccccc1
active: [1] 6.47 µM | [4] 34 µM | [6] 27.1 µM | [7] 0.0816 µM | [10] 0.813 µM
inactive: all other assays above

COc1cc(S(=O)(=O)O)c(C)cc1N=Nc1c(O)ccc2cc(S(=O)(=O)O)ccc12
active: [7] 100 µM
inactive: all other assays above

— PubChem BioAssay (EPA / NIEHS)
